Source: PubChem BioAssay (NCI)
The panel holds about 83,000 compounds, 20% with a hit somewhere; the sample as a whole holds those more often.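 Compound tested at a single concentration for 48 hours in 96-well plates; a percent growth value below 10 was scored as active.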 Activity calls are given as the source filed them.

The compounds below were run on A549/ATCC NSCLC (assay: NCI-60 one-dose screen, 48 h (100 = growth as untreated, 0 = no growth, -100 = all killed)). Settings: 10 µM unless noted.
For `COc1ccc(-c2nn(-c3ccc(NC(=O)Nc4cc(C(F)(F)F)cc(C(F)(F)F)c4)cc3)cc2-c2ccncc2)cc1Cl`, the growth was 14.6% (inactive).
`O=C(CNc1cccnc1)Nc1ccc(C(=O)/C=C/c2ccc(Cl)cc2)cc1` was tested, and the growth was 88.3% (inactive).
For `CCc1ccc(C2=C/C(=C/c3ccc(Cl)cc3)C(=O)N2CCc2ccc(S(N)(=O)=O)cc2)cc1`, the growth was 13.7% (inactive).
In the case of `O=C(Nc1ccc(-n2ccc3c(NC(=O)c4ccccc4)nccc32)cc1)c1cccc(C(F)(F)F)c1`, the growth is reported as 13% (inactive).
With `O=S(=O)(CCN1CCOCC1)Nc1cc(-c2ccc3ncnc(Nc4ccc(F)c(Cl)c4)c3c2)cnc1Cl` the growth was 10.3% (inactive).
In the case of `CCC1S/C(=N\N=C(/C)c2cc3ccccc3o2)N(c2ccccc2)C1=O` (stereo not given), the growth is reported as 113% (inactive).
With `COc1cccc(-c2nc3sccn3c2-c2ccnc(NCCNC(=O)c3ccccc3)n2)c1` the growth was 75.3% (inactive).
For `NC(N)=N/N=C/c1ccc([N+](=O)[O-])cc1`, the growth was 109% (inactive).
In the case of `C#C[C@@]1(O)[C@@H](CO)O[C@@H](n2cc(Br)c3c(Cl)ccnc32)[C@@H]1O`, the growth is reported as 46.2% (inactive).
`CCOC(=O)C(C)(CSSCC(C)(NC(=O)c1ccc2ccccc2c1)C(=O)OCC)NC(=O)c1ccc2ccccc2c1` (stereo not given) was tested, and the growth was 26.4% (inactive).
In the case of `O=C(C[n+]1cccc(Br)c1)c1ccc2c(c1)CCCC2`, the growth is reported as 95.9% (inactive).
For `CCC(C)Nc1ccc(N)cc1` (stereo not given), the growth was 11.8% (inactive).
In the case of `Cc1cn(-c2nc3c(c(NCc4ccccc4)n2)COCC3)c2cccc(C(N)=O)c12`, the growth is reported as 84% [0.5 µM] (inactive).
`Nc1ncnc2c1ccn2-c1cccc(NC(=O)c2cccc(C(F)(F)F)c2)c1` was tested, and the growth was 50.7% (inactive).
With `COc1ccc(-c2nnc(SCC(=O)Nc3ccc(C(=O)/C=C/c4ccccc4)cc3)o2)cc1OC` the growth was 97.7% (inactive).
In the case of `CCCCCCCCCCCCCCCCCCNCc1ccc(Cl)cc1`, the growth is reported as -80.7% (active).
With `Clc1ccc2c(c1)nnn1c3ncccc3c(Br)c21` the growth was 89.6% (inactive).
For `CCCOC(=O)c1ccc([N+](=O)[O-])o1`, the growth was 101% (inactive).
For `[2H]c1nc(Nc2ncc(F)c(-c3cc(F)c4nc(C)n(C(C)C)c4c3)n2)c([2H])c([2H])c1CN1CCN(CC)CC1`, the growth was 36.2% (inactive).
With `COc1ccccc1N1CCN(CC(O)COc2c(Br)c(Br)c(Br)c3c2OC(C)(C)C3)CC1` (stereo not given) the growth was 45.5% (inactive).
For `CCOC(=O)c1noc2c1CCc1cn(Cc3cc(OC)cc(OC)c3)cc1-2`, the growth was 103% (inactive).
`O=C1c2ccccc2C(=O)c2c(NCCN=Cc3c(O)ccc4ccccc34)cccc21` was tested, and the growth was 19.9% (inactive).
`Cc1[nH]n(C(=O)c2ccncc2)c(=O)c1N=Nc1ccc(S(=O)(=O)Nc2ccncn2)cc1` was tested, and the growth was 18.9% (inactive).
With `O=C(Nc1ccc(Cl)c(Cl)c1)Nc1ccc(Cl)c([N+](=O)[O-])c1` the growth was 4.45% (active).
For `COc1ccc(-c2cnc(-c3ccc(F)cc3)[nH]2)cc1`, the growth was -55.7% (active).
